KDM5B inhibitor = blocks human KDM5B histone demethylase activity; Q9UGL1; KDM5B demethylase, FDH-coupled NADH fluorescence (FDH is formaldehyde dehydrogenase); Potency, µM (top dose mostly 57.7 µM), actives largely listed as inhibitors; actives 2.6% (n = 220,000); AID 1347165; active means well fitted inhibition curve with a large enough effect; further: nearly all actives have a fitted effect of over 70% in size
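Measured: NADH fluorescence change, 30 min, RT. System: KDM5BΔAP 200 nM final, H3K4me3 peptide, α-KG, Fe(II), ascorbate, NAD⁺ plus FDH, pH 7.5 HEPES. Compounds: titrated, 10 min pre-incubation with enzyme.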
A number is an active result; – = inactive; ! = not confirmed by another sample. This is one part of a sample in which hits are shown more often than they occur.

SMILES	KDM5B inhibitor
CCCc1noc(-c2ccn3c(CNC(=O)c4ccco4)nnc3c2)n1	28µM
O=C(NCc1nnc2ccc(-c3ccccc3)nn12)c1ccncc1	28.2µM
CCc1ccc(NC(=O)C2CCN(c3ncnc4c3sc3ncccc34)CC2)cc1	–
COc1ccc(N(Cc2cccs2)C(=O)Cn2cnc3ccc(Cl)cc3c2=O)cc1	–
COc1ccc(OC)c(CNC(=O)c2c(-c3ccc(C)cc3)nnc3ccccc23)c1	–
CC(=O)Nc1ccc(CC(=O)N2CCC(C)(c3noc(C)n3)CC2)cc1	–
CNC(=O)c1cc(-c2ccc(Cl)cc2)n(-c2ccccc2)n1	–
N#CC1CCN(C(=O)C2CN(c3ccccc3)C(=O)N2)CC1 (stereo not drawn)	–
c1cc(-c2cc(-c3ccc4cn[nH]c4c3)cn3cncc23)ccn1	–
Cc1noc(-c2ccn3c(CNC(=O)c4ccc(C)c(F)c4)nnc3c2)n1	3.55µM
COc1ccc(-c2noc(Nc3cc(C)ccc3OC)n2)cc1	–
CCOC(=O)CCCOc1cccn2c(=O)c(-c3cc(C)n(-c4ccc(Cl)cc4)n3)c(C)nc12	25µM
Cc1c(Cl)c(C(F)(F)F)nn1CC(=O)Nc1c(Cl)cccc1Cl	–
CCCCn1c(=O)[nH]c(=O)c2c1nc(COC(=O)c1ccccc1C(F)(F)F)n2CC	–
CCCCC12CN3CC(C)(CN(C1)C(=O)c1ccccc1C3=O)C2=O	–
Cc1nc(-c2cccc(Cl)c2)n(Cc2ccc(C#N)cc2)c(=O)c1CCO	–
COc1ccccc1-n1c(SCc2nnnn2-c2ccccc2)nnc1N1CCCCC1	–
Cc1c(-c2ccc(Cl)cc2)c(=O)oc2cc(OC(=O)N3CCOCC3)ccc12	–
O=C(COCc1cc(-c2ccc(F)cc2)on1)Nc1cccc(O)c1	–
CC(C)CCn1cnc2c1c(=O)n(CC(=O)N1CCCc3ccccc31)c(=O)n2Cc1ccccc1	–
CCOc1ccc(CN(C)Cc2cc(C(C)(C)C)c(O)c(C(C)(C)C)c2)cc1OC	–
COc1ccc(-c2c(C)nn3c(NC4CCCCC4)cc(C)nc23)cc1OC	–
CCNc1c(NC(=O)c2ccc(OC(C)=O)c(OC)c2)c(=O)oc2ccccc12	–
O=C(O)Cn1ccc2cc(OCC3CCN(C(=O)OC4CCCC4)CC3)cnc21	35µM
CN1CCCN(C(=O)C2CCCN(Cc3ccncc3)CCC(=O)NCC2)CC1 (stereo not drawn)	–
SMILES	KDM5B inhibitor
CC1CCc2cc(F)ccc2N1C(=S)NC1CC1 (stereo not drawn)	–
Cc1nn(CC(O)c2ccc(F)cc2)c(=O)c2ccccc12 (stereo not drawn)	–
O=C(NCC1(c2ccccc2)CCCC1)c1cc2c(Cl)nc3ccccc3c2s1	–
O=C(NCCc1csc(-c2ccncc2)n1)C1CNCCO1 (stereo not drawn)	28µM
COc1ccc(C(=O)N2CCCN(c3nnc4ccc(Cl)cn34)CC2)cn1	22µM
Cn1cc(CC(=O)N2CCCc3ncc(C(=O)N4CCC(c5ccccc5)CC4)cc32)c2ccccc21	–
CC(=O)N1CCC(C(=O)NC(c2cccs2)C(C)C)CC1 (stereo not drawn)	–
COCc1nnc2n1CCC(NC(=O)c1cc(C3CC3)[nH]n1)CC2 (stereo not drawn)	–
O=C(O)CCn1ncc2cc(OC3CCN(C(=O)Oc4ccccc4Cl)CC3)ccc21	–
COc1ncccc1-c1cc(C2=CCOCC2)c2cncn2c1	35.5µM
O=C(c1cc(F)cc(Cl)c1)N1CCc2nc(-c3cccc(F)c3)[nH]c2C1	–
COCc1nc(-c2ccc3c(c2)OCCCO3)cs1	–
COc1cccc(NC(=O)N2CCc3nc4cc(-c5ccccc5Cl)[nH]n4c(=O)c3C2)c1	25µM
Cc1ccc2c(Cl)cc(Cl)c(OCC(=O)NC(C)C(C)C)c2n1 (stereo not drawn)	–
CC(C)c1ccc(C(=O)NCc2cccc(CNC(=O)c3ccc(C(C)C)cc3)c2)cc1	–
COc1cccc(-c2nc3cnccn3c2NCCC(=O)Nc2cccc(Cl)c2)c1	28.2µM
COC1CCN(c2cc(-c3ccccc3)nc3c(C)noc23)CC1	–
Cc1nc([C@@H]2CN(C(=O)c3cccs3)C[C@H]2C(N)=O)n[nH]1	–
Cc1nn(-c2nc(CC(=O)Nc3ccccc3F)cs2)c(C)c1Cc1ccccc1	–
N#Cc1cccc(NC(=O)N2CCN(c3ncccc3Cl)CC2)c1	–
CC(C)CCN1C[C@@H]2[C@H](C1)N(CCOc1ccccc1)C(=O)C(C)(C)[S+]2(=O)[O-]	–
Cc1cccc(-c2ccccc2C=O)c1	–
COc1ccc(CCc2nc3nccc(-c4cccnc4)n3n2)cc1OC	–
CCCC1NC(=O)N(Cc2ncc(-c3ccc(Cl)cc3)o2)C1=O (stereo not drawn)	–
COCC(=O)Nc1ccc(-c2noc([C@@H]3CCCN3C)n2)cn1	–
SMILES	KDM5B inhibitor
COc1ccc(-c2[nH]ncc2-c2ccccc2)c(O)c1	–
C1=C(c2cc(-c3cccc4[nH]ccc34)cn3cncc23)CCOC1	25.1µM
Cc1ccc2nc(C3CCN(Cc4ccc(C#N)cc4)CC3)[nH]c(=O)c2c1	79µM!
CCc1ccc(C(=O)COc2c(C)cc(Br)cc2Cl)cc1	–
CC(C)(C)CC(=O)NCC(=O)C(C#N)c1ccc2ccccc2n1 (stereo not drawn)	–
COc1ccc(-c2cc(-c3ccccc3O)cn3cncc23)cc1	3.5µM
CN1CCN(C(=O)c2cc(-c3ccccn3)nc3ccccc23)CC1	–
Cc1ccc(-n2nnnc2SCC(=O)N(C)c2ccccc2C(=O)NCc2ccco2)c(C)c1	–
N#Cc1ccc(C(=O)N2CC[C@@H](CC(=O)O)[C@@H](CC3=NCCc4ccccc43)C2)cc1	–
N#Cc1ccc(S(=O)(=O)N2CC[C@@H]3C(=O)NCCCCCCN(Cc4ccncc4)[C@@H]3C2)cc1	–
CCn1ccc2c(CN3CCC4(CCCN(CCOC)C4=O)C3)cccc21 (stereo not drawn)	28µM
COCc1ccc2c(c1)c(OC(C)(C)C(=O)NCCCn1ccnc1)nn2Cc1cccc(OC)c1	22µM
CCCCn1c(=O)n(CC(=O)NCC(F)(F)F)c(=O)c2c1ncn2Cc1ccco1	–
O=C(O)CCn1ncc2cc(OCC3CCN(C(=O)Oc4ccccc4)CC3)ccc21	–
N#Cc1cccc(-c2cn3c(n2)N(C(=O)c2ccoc2)CCC3)c1	25µM
CC(C)(CC(=O)O)CC(=O)N1C[C@@H]2C[C@H](C1)c1ccc(-c3cc4ccccc4s3)c(=O)n1C2	–
CCN(CC)CCNC(=O)CCc1ncc(-c2ccc(F)cc2)o1	–
O=C(CN1CC2CC(C1)[C@H]1CCCC(=O)N1C2)NCCCN1CCCc2ccccc21 (stereo partly drawn)	14.1µM
C=CCNc1nc(C(=O)OCC(=O)NCc2cccc(OC)c2)cs1	–
O=C(Nc1cccnc1)c1nc2c(o1)CCN(Cc1ccc(F)c(F)c1)CC2	–
CCCNC(=O)NC(=O)CN(Cc1ccc(C(F)(F)F)cc1)C1CC1	–
CCCCc1noc(CN2CCc3cc(OC)c(OC)cc3C2CC(=O)OC)n1 (stereo not drawn)	–
COC(=O)C1(NC(=O)COc2cc(Cl)ccc2Cl)CCCCCC1	–
C=CCn1c(N2CCCCC2)nc2c1c(=O)[nH]c(=O)n2C	–
COc1ccc(-c2coc3cc(OCc4ccccc4C)ccc3c2=O)cc1	–
CCOC(=O)CCCCCCN	–
NC(=O)c1ccc(C(=O)NC2CCCc3ccccc32)cc1 (stereo not drawn)	–
COc1ccc(-n2c(-c3ccc(F)cc3)cn3c4c(=O)[nH]c(=O)n(C)c4nc23)c(OC)c1	–
Cc1ccc(S(=O)(=O)C(CC(=O)c2ccc(F)cc2)c2cccs2)cc1 (stereo not drawn)	–
O=C(c1cnn2ccccc12)N1CCC(Cc2cccc(CO)c2)C1 (stereo not drawn)	28.2µM

Bioassay records from PubChem BioAssay.
